Some test systems named below: SR leukemia; RPMI-8226 leukemia; OVCAR-8 ovarian; OVCAR-5 ovarian; OVCAR-4 ovarian; SK-OV-3 ovarian; IGROV1 ovarian; OVCAR-3 ovarian; HS 578T breast; NCI/ADR-RES ovarian.
What all share (assay): NCI-60 one-dose screen, 48 h (100 = growth as untreated, 0 = no growth, -100 = all killed)
Details in all cases: 10 µM unless noted

About 83,000 compounds went through this panel and 20% of them were active in at least one assay; those are over-represented in the sample as a whole.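 Each cell line was grown in a 96-well plate and treated with one concentration of compound for 48 hours. Values below 10 were considered active.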 Values without a mark were called inactive. The source made the active and inactive calls.

Consider `Cc1sc2nc(NCCN)[nH]c(=O)c2c1C`, for which the growth was 89.6% in the test with SR leukemia; 110% with RPMI-8226 leukemia; 101% in the test on OVCAR-8 ovarian; 89.5% in the test on OVCAR-5 ovarian; 85.1% in the test with OVCAR-4 ovarian; 111% in the test on SK-OV-3 ovarian. For the same molecule, the growth with IGROV1 ovarian is 100%; in the test on OVCAR-3 ovarian it was 96.7%; with HS 578T breast, 88.7%; in the test with NCI/ADR-RES ovarian, 94.8%.
For `CC1SC(c2ccccc2O)N(NC(=O)CCC(=O)c2nc3ncccc3[nH]2)C1=O` (centres undefined), the growth is 109% in the test with SR leukemia; 93.1% in the test on RPMI-8226 leukemia; 97% with OVCAR-8 ovarian; 107% in the test on OVCAR-5 ovarian; 92.8% with OVCAR-4 ovarian; 92.3% in the test on SK-OV-3 ovarian. Besides, the growth in the test on IGROV1 ovarian was 70.1%; in the test with OVCAR-3 ovarian, 97%; in the test on HS 578T breast, 90.2%; with NCI/ADR-RES ovarian, 89.6%.
With `CC1(C)N=C(N)N=C(N)N1c1cc(Cl)ccc1Cl`, the growth in the test on SR leukemia is 67%; with RPMI-8226 leukemia, 107%; in the test on OVCAR-8 ovarian, 85.5%; in the test with OVCAR-5 ovarian it was 59.2%; in the test on OVCAR-4 ovarian, 96.4%; in the test with SK-OV-3 ovarian, 97.2%. In addition, the growth in the test with IGROV1 ovarian is 68.4%; in the test on OVCAR-3 ovarian, 115%; with HS 578T breast it was 101%; in the test on NCI/ADR-RES ovarian, 67.8%.
`COC(=O)c1c2c(c[n+]([O-])c1C)C(=O)C=C(NCc1ccccc1)C2=O`: the growth in the test on SR leukemia is -10.3% (active); in the test with RPMI-8226 leukemia it was -22.6% (active); in the test with OVCAR-8 ovarian, -60.4% (active); in the test with OVCAR-5 ovarian it was -90% (active); in the test with OVCAR-4 ovarian it was -98.8% (active); in the test on SK-OV-3 ovarian it was -87.6% (active). The growth in the test with IGROV1 ovarian is -66.9% (active); in the test on OVCAR-3 ovarian it was -68.7% (active); with HS 578T breast it was -15.5% (active); with NCI/ADR-RES ovarian, -12.1% (active).
For `O=C1CCC(C(=O)N/N=C/c2cc(F)ccc2F)N1` (centres undefined), the growth in the test on SR leukemia is 109%; in the test on RPMI-8226 leukemia, 103%; in the test with OVCAR-8 ovarian, 101%; with OVCAR-5 ovarian it was 106%; in the test on OVCAR-4 ovarian, 97.6%; in the test on SK-OV-3 ovarian, 108%. For the same molecule, the growth in the test on IGROV1 ovarian was 102%; in the test with OVCAR-3 ovarian, 102%; in the test on HS 578T breast it was 99.1%; in the test on NCI/ADR-RES ovarian it was 106%.
For the molecule `CCCc1cc(=O)oc2c(C(=O)CC(C)C)c(O)c(CC=C(C)C)c(O)c12`, the growth in the test on SR leukemia is 14.3%; in the test with RPMI-8226 leukemia, -12.6% (active); in the test with OVCAR-8 ovarian it was 22.3%; with OVCAR-5 ovarian, 53.8%; in the test on OVCAR-4 ovarian, 30.5%; in the test with SK-OV-3 ovarian it was 23.3%. Further, the growth in the test with IGROV1 ovarian was 36.9%; in the test with OVCAR-3 ovarian, 13.6%; in the test on HS 578T breast it was 28.1%; with NCI/ADR-RES ovarian, 0.191% (active).
For `O=C(NCCCCO)c1cncnc1Nc1ccc2c(ccn2Cc2cccc(F)c2)c1`, the growth in the test with SR leukemia is 93.4%; with RPMI-8226 leukemia, 95.3%; in the test on OVCAR-8 ovarian, 101%; in the test on OVCAR-5 ovarian, 86.3%; in the test with OVCAR-4 ovarian, 100%; in the test on SK-OV-3 ovarian, 89.8%. Besides, the growth in the test with IGROV1 ovarian is 88.1%; in the test with OVCAR-3 ovarian it was 98.5%; with HS 578T breast, 94.1%; with NCI/ADR-RES ovarian, 91.3%.
As to `Nc1cccc(-c2ccc(COc3ccc(CC4SC(=O)NC4=O)cc3)cc2)c1` (centres undefined), the growth in the test with SR leukemia is 26.8%; with RPMI-8226 leukemia it was 53.8%; with OVCAR-8 ovarian, 70.1%; in the test with OVCAR-5 ovarian it was 92.2%; in the test on OVCAR-4 ovarian, 56.4%; with SK-OV-3 ovarian it was 62.1%. Besides, the growth with IGROV1 ovarian is 57.5%; with OVCAR-3 ovarian it was 49.9%; with HS 578T breast it was 59.8%; with NCI/ADR-RES ovarian it was 47.1%.
Take `C=CCN=c1sc(-c2ccc3ccccc3c2)cn1NC(=O)c1cc2ccc1CCc1ccc(cc1)CC2`: the growth in the test on SR leukemia is 39.1%; in the test with RPMI-8226 leukemia it was 25.8%; in the test with OVCAR-8 ovarian, 65.5%; in the test on OVCAR-5 ovarian, 103%; with OVCAR-4 ovarian it was 33.5%; in the test on SK-OV-3 ovarian it was 82.1%. The growth is 81.3% in the test on IGROV1 ovarian, 53.2% in the test with OVCAR-3 ovarian, 58.7% in the test with HS 578T breast and 67.2% in the test with NCI/ADR-RES ovarian.
Turning to `COc1ccc(/C=C2\CN(C(=O)C(Cl)Cl)C/C(=C\c3ccc(OC)c(OC)c3)C2=O)cc1OC`, the growth was 6.16% (active) in the test on SR leukemia; -5.84% (active) in the test with RPMI-8226 leukemia; 19.1% in the test on OVCAR-8 ovarian; 10.6% in the test on OVCAR-5 ovarian; 19.8% in the test on OVCAR-4 ovarian; 48.3% in the test on SK-OV-3 ovarian. The growth in the test with IGROV1 ovarian is -43.9% (active); with OVCAR-3 ovarian, -16.6% (active); with HS 578T breast it was 21.1%; in the test with NCI/ADR-RES ovarian, 13.7%.
As to `O=CN1N=C(c2cccc(Nc3ccnc4cc(Cl)ccc34)c2)CC1c1ccc(Cl)cc1` (centres undefined), the growth in the test on SR leukemia is 8.98% (active); in the test on RPMI-8226 leukemia, 32.9%; in the test with OVCAR-8 ovarian, 43.7%; in the test with OVCAR-5 ovarian, 58.7%; with OVCAR-4 ovarian, 57.5%; in the test on SK-OV-3 ovarian, 24.1%. Also, the growth was 38.7% in the test with IGROV1 ovarian, -17% (active) in the test with OVCAR-3 ovarian, 1.82% (active) in the test on HS 578T breast and 5.69% (active) in the test with NCI/ADR-RES ovarian.
On to `COc1ccc(C/C(C)=C(\c2ccc(Cl)cc2)c2ccc(OCCN3CCCC3)cc2)cc1`, for which the growth in the test on SR leukemia was -14.2% (active); with RPMI-8226 leukemia, 13.9%; with OVCAR-8 ovarian it was 91.1%; in the test on OVCAR-5 ovarian it was 68.9%; with OVCAR-4 ovarian it was 97.7%; with SK-OV-3 ovarian, 101%. In addition, the growth is 69% in the test on IGROV1 ovarian, 93.1% in the test on OVCAR-3 ovarian, 70.4% in the test on HS 578T breast and 87.8% in the test on NCI/ADR-RES ovarian.
Take `COc1cc(/C=C2\C(=O)N(CCCOc3cc(O)c4c(=O)cc(-c5ccccc5)oc4c3)c3ccccc32)cc(OC)c1O`: the growth was 31.9% in the test on SR leukemia; 86.7% in the test with RPMI-8226 leukemia; 84.7% in the test with OVCAR-8 ovarian; 110% in the test with OVCAR-5 ovarian; 83.6% in the test with OVCAR-4 ovarian; 91.6% in the test on SK-OV-3 ovarian. For the same molecule, the growth was 77.2% in the test on IGROV1 ovarian, 44.5% in the test on OVCAR-3 ovarian, 70.4% in the test on HS 578T breast and 64% with NCI/ADR-RES ovarian.
Turning to `COc1cc(/C=C/c2cn[nH]c2-c2ccc(C)cc2)cc(OC)c1OC`, the growth was 12.3% in the test with SR leukemia; 25.8% in the test with RPMI-8226 leukemia; 32.8% in the test with OVCAR-8 ovarian; 85% in the test on OVCAR-5 ovarian; 78.5% with OVCAR-4 ovarian; 16.2% with SK-OV-3 ovarian. The growth with IGROV1 ovarian is 51.9%; with OVCAR-3 ovarian, 15.5%; in the test on HS 578T breast it was 39.9%; with NCI/ADR-RES ovarian, 16.7%.
Consider `Nc1ncnc2c1N=C(c1ccc(Cl)cc1)CC(c1cccc(Nc3ccnc4cc(Cl)ccc34)c1)N2` (centres undefined), for which the growth is -12.6% (active) in the test with SR leukemia; -20.5% (active) in the test with RPMI-8226 leukemia; 77.9% in the test with OVCAR-8 ovarian; 111% with OVCAR-5 ovarian; 70.7% with OVCAR-4 ovarian; 80.5% in the test on SK-OV-3 ovarian. Besides, the growth in the test on IGROV1 ovarian was 66.7%; in the test on OVCAR-3 ovarian, 80.6%; in the test on HS 578T breast, 68.2%; with NCI/ADR-RES ovarian, 73.1%.
Regarding `CN(C)CCn1c(=O)c2ccccc2n2nc3ccccc3c12`, the growth was 46.8% in the test with SR leukemia; 101% with RPMI-8226 leukemia; 79.2% in the test with OVCAR-8 ovarian; 105% in the test on OVCAR-5 ovarian; 83.9% in the test on OVCAR-4 ovarian; 94.5% in the test with SK-OV-3 ovarian. The growth in the test on IGROV1 ovarian was 74.9%; in the test on OVCAR-3 ovarian, 99.2%; in the test on HS 578T breast it was 97.8%; in the test on NCI/ADR-RES ovarian it was 76.7%.
In the case of `Cc1cccc(NC(=O)N/C(N)=N/c2nc3ccccc3s2)c1`, the growth in the test on SR leukemia is 27.1%; in the test with RPMI-8226 leukemia it was 26.4%; with OVCAR-8 ovarian, 35.5%; in the test with OVCAR-5 ovarian it was 56.4%; with OVCAR-4 ovarian, 56.9%; in the test on SK-OV-3 ovarian, 35.2%. The growth in the test on IGROV1 ovarian was 36.9%; in the test with OVCAR-3 ovarian, 8.85% (active); in the test on HS 578T breast it was 23.8%; with NCI/ADR-RES ovarian, 15%.
With `CC(C)Cc1nc(Nc2ccccc2)[nH]c(=O)c1C#N`, the growth in the test on SR leukemia is 34.2%; with RPMI-8226 leukemia, 25.1%; in the test on OVCAR-8 ovarian it was 64.4%; in the test on OVCAR-5 ovarian, 84.9%; in the test on OVCAR-4 ovarian, 36.8%; in the test on SK-OV-3 ovarian it was 60%. In addition, the growth in the test with IGROV1 ovarian was 71.4%; with OVCAR-3 ovarian, 30.8%; in the test on HS 578T breast it was 36.2%; in the test on NCI/ADR-RES ovarian it was 62.9%.
On to `Clc1cccc(C2Cc3cnccc3-c3[nH]c4ccncc4c32)c1` (centres undefined), for which the growth in the test with SR leukemia was 36.5%; in the test with RPMI-8226 leukemia it was 14.1%; in the test on OVCAR-8 ovarian, 56.4%; in the test with OVCAR-5 ovarian, 86.4%; in the test on OVCAR-4 ovarian, 36.2%; in the test on SK-OV-3 ovarian, 50.9%. Besides, the growth with IGROV1 ovarian is 52.7%; in the test with OVCAR-3 ovarian, 42.2%; with HS 578T breast it was 85%; in the test with NCI/ADR-RES ovarian, 47.7%.
For the molecule `COc1ccc(Oc2ccc(/C=C/C(=O)c3cc4ccccc4oc3=O)cc2)cc1`, the growth was 80.9% in the test with SR leukemia; 59.6% in the test with RPMI-8226 leukemia; 93.5% in the test with OVCAR-8 ovarian; 112% in the test with OVCAR-5 ovarian; 80.7% in the test with OVCAR-4 ovarian; 92.4% with SK-OV-3 ovarian. The growth was 70.1% in the test on IGROV1 ovarian, 107% in the test with OVCAR-3 ovarian, 101% in the test on HS 578T breast and 85.6% in the test with NCI/ADR-RES ovarian.
In the case of `COc1cc2c(c(OC)c1OC)CCC(c1cccc(C(=O)Nc3ccc(Br)cc3)c1)O2` (centres undefined), the growth in the test on SR leukemia is 27.7%; in the test on RPMI-8226 leukemia, 40.5%; with OVCAR-8 ovarian it was 71.8%; in the test with OVCAR-5 ovarian, 68.4%; in the test with OVCAR-4 ovarian, 63.8%; in the test on SK-OV-3 ovarian, 72.7%. Also, the growth was 61.2% with IGROV1 ovarian, 78.8% in the test with OVCAR-3 ovarian, 78.5% in the test with HS 578T breast and 63.9% with NCI/ADR-RES ovarian.
For the molecule `O=[N+]([O-])c1ccccc1Nc1ccc2ccccc2c1`, the growth is 88.1% in the test on SR leukemia; 82.7% in the test with RPMI-8226 leukemia; 88.6% in the test with OVCAR-8 ovarian; 113% with OVCAR-5 ovarian; 88% in the test with OVCAR-4 ovarian; 84.7% in the test with SK-OV-3 ovarian. Further, the growth was 87% in the test with IGROV1 ovarian, 96.3% in the test with OVCAR-3 ovarian and 105% with NCI/ADR-RES ovarian.

Values taken from PubChem BioAssay (NCI).
